The record followed here is PubChem BioAssay AID2006 (Sanford-Burnham Center for Chemical Genomics, 2009).

Hit rate of the full screen: of about 290,000 compounds, about 1,000 (0.34%) were called active. No stated cut-off is given here; in the data, active means inhibition above about 50% (passing the limit was not always enough); inconclusive means no clear call, values can overlap the other calls. The list comes from a sample in which actives are over-represented; it also holds similar structures and randomly drawn compounds.

For the assay, the target named is SUMO-conjugating enzyme UBC9 (Homo sapiens) (UniProt P63279). Kind of assay: blockers of SAE1/SAE2–UBC9 SUMO transfer – biochemical, HTRF, uHTS, primary screen (AID 2006). The following applies: HTRF SUMOylation assay, SAE1/SAE2 + UBC9, in vitro; at 35 µM; hits give high values.
Chain of SUMO-conjugating enzyme UBC9 (Homo sapiens) (P63279 whole entry, looked up): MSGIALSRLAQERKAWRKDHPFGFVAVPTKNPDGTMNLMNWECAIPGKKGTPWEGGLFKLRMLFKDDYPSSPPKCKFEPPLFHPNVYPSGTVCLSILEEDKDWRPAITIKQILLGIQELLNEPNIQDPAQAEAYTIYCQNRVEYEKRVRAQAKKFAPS
One may read the inhibition as the relative decrease from the control value, in per cent. Consider `CC1CCC(N(C)C2CCN(C)CC2)CC1` (stereo not given), for which the inhibition is 9.4% (inactive).
On to `COc1cccc(N2C(=O)NC(=O)/C(=C\c3ccc([N+](=O)[O-])s3)C2=O)c1`, for which the inhibition is 41.7% (inactive).
For `O=C1NC(=O)N(c2ccccc2)C(=O)/C1=C/c1ccc([N+](=O)[O-])s1`, the inhibition is 51.6% (active).
For `Cc1cccc(N2C(=O)NC(=O)/C(=C\c3cnn(-c4ccccc4)c3)C2=O)c1`, the inhibition was -3.4% (inactive).
For `CC(c1ccccc1)(c1ccccc1)c1ccncc1`, the inhibition was 4.4% (inactive).
